Where “and” joins values, the source holds several entries; their conditions need not be identical. Equal entries are not always repeated. This is part of a sample that, as a whole, favours compounds with a hit. Of some 83,000 tested, about 20% had one in any assay.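 Values shown are percent growth following 48 h exposure of cells in 96-well plates to a single concentration of compound; below 10 was considered active.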 Values without a mark were called inactive. Calls of active or inactive are those of the source.

The experiment concerns MDA-MB-468 breast. In words: NCI-60 one-dose screen, 48 h (100 = growth as untreated, 0 = no growth, -100 = all killed). The settings on record: 10 µM unless noted.
Consider `COc1ccc2[nH]c(O)c(/C=c3/ccc4c(c3)N=C(c3ccc(C(F)(F)F)cc3)N=4)c2c1`, for which the growth was 93.8%.

For `O=C1OC2(c3ccccc31)c1ccccc1-c1ccccc12`, the growth was 40.2%.

On to `COc1cc2nccc(Oc3ccc(NC(=O)C4(C(=O)Nc5ccc(F)cc5)CC4)cc3)c2cc1O`, for which the growth is 86.4%.

Turning to `COc1cc(/C=C/C(=O)N2c3ccccc3CC2C)c(OC)c2c1OCO2` (stereo unspecified), the growth is 86.9%.

With `Cc1ccc(C(=O)/C(=C/c2ccc([N+](=O)[O-])cc2)S(=O)Cc2ccccc2)cc1` (stereo unspecified), the growth is -54.1% (active).

As for `CN1CCN(Cc2ccc(NC(=O)c3cncc(C#Cc4cnc5ccc(Cl)nn45)c3)cc2C(F)(F)F)CC1`, the growth is -20.1% (active).

For the compound `CCOC(=O)C(N)Cc1cc(I)c(O)c(I)c1` (stereo unspecified), the growth was 101% and 113%.

As for `Nc1nc(N(Cc2ccccc2)c2ccccc2)c2cn[nH]c2n1`, the growth was 33.3%.

As for `N#Cc1c(-c2ccc(F)cc2)n2c(nc1=O)SC(=O)C2=O`, the growth is 94.5%.

Turning to `COc1ccc(-c2ccc(-c3ccc(C(=N)N)nc3)s2)cc1Cl`, the growth was -51.8% (active).

On to `CC(C)=CCC[C@](C)(O)[C@H]1CC[C@]2(C)[C@@H]1CC[C@@H]1[C@@]3(C)CC[C@H](OC(=O)CCC(=O)O)C(C)(C)[C@@H]3CC[C@]12C`, for which the growth is 30.5% [100 µM].

Consider `O=S(=O)(Nc1cc(Sc2nc3ccccc3s2)c(O)c2ccccc12)c1ccc2ccccc2c1`, for which the growth is -0.0972% (active).

`CCCCN1C(=O)/C(=c2\sc3n(c2=O)C2C(NN=3)N(CC)C(=O)N2CC)c2cc(C)ccc21` (stereo unspecified): the growth was 65.4%.

Consider `O=C(CSc1nc2ccccc2c(=O)n1-c1ccc(Cl)cc1)N/N=C/c1ccc(Oc2ccc(Cl)cc2)cc1`, for which the growth was -18.6% (active).

With `COc1ccc(/C=C2/C(=O)ON=C2C)cc1`, the growth was 103%.

With `CCOC(=O)c1cc(/C=C/c2cccc(Cl)c2)on1`, the growth is 60.3%.

As to `COc1cccc(-c2nc3sccn3c2-c2ccnc(NCCNS(=O)(=O)c3ccccc3)c2)c1`, the growth was 16.2%.

Consider `C[n+]1c2ccccc2c(Nc2ccc(N3CCCCC3)cc2)c2[nH]c3ccccc3c21`, for which the growth was -73.8% (active).

Regarding `CCN1CCN(CCNc2nccc(-c3c(-c4ccc(F)c(O)c4)nc4occn34)n2)S1(=O)=O`, the growth is 23.5%.

With `CO[C@H](C(=O)[C@@H](O)[C@@H](C)O)[C@@H]1Cc2cc3cc(O[C@H]4C[C@@H](O[C@H]5C[C@@H](O)[C@H](O)C(C)O5)[C@H](O)C(C)O4)c(C)c(O)c3c(O)c2C(=O)[C@H]1O[C@H]1C[C@@H](O[C@H]2C[C@@H](O[C@H]3C[C@](C)(O)C(=O)C(C)O3)[C@@H](O)C(C)O2)[C@H](O)C(C)O1` (stereo partly specified), the growth is -46.7% (active).

For the compound `O=S(=O)(O)c1ccc(Cl)c(Cl)c1`, the growth is 115%.

Consider `O=C1CC(=O)OC(c2ccc([N+](=O)[O-])cc2)O1`, for which the growth was -49.7% (active).

For `CCC(C)[C@H](NC(C)=O)C(=O)N[C@@H](CCCNC(=N)N)C(=O)N[C@@H](CCCCN)C(=O)N[C@@H](CC1CCC(O)CC1)C(=O)NC(C(=O)N[C@@H](CCSC)C(=O)N[C@@H](CCCNC(=N)N)C(=O)N[C@@]1(C)CCC/C=C\CCC[C@@](C)(C(=O)NC(C(=O)N[C@@H](CCC(=O)O)C(=O)N[C@@H](CC(C)C)C(=O)N[C@H](C(=O)N[C@@H](CCC(=O)O)C(N)=O)C(C)C)[C@@H](C)O)NC(=O)[C@H](CCC(N)=O)NC(=O)[C@H](CC(C)C)NC(=O)[C@H](CC(C)C)NC1=O)[C@@H](C)O` (stereo partly specified), the growth was 99.7%.

Consider `Cc1ncc([N+](=O)[O-])n1CCOc1ccc(C(=O)/C=C/c2ccc(C(F)(F)F)cc2)cc1`, for which the growth was 71.3%.

For the compound `CCOc1ccc2c(c1)CN(Cc1ccc(Cl)cc1)CO2`, the growth was 57.2%.

In the case of `O=C1CC[C@@H]2CCCC[C@@H]2C1`, the growth was 125%.

Turning to `Nc1ncc([N+](=O)[O-])cn1`, the growth is 96.2%.

Turning to `COc1ccc(-c2nc3c(c(C)nn3-c3ccc(F)cc3)c(=O)[nH]2)cc1`, the growth is 88.9%.

On to `Cc1cc(C)cc(S(=O)(=O)n2ccc(-c3ccc4c(c3)CCC(C)(C)O4)n2)c1`, for which the growth was 54.6%.

Take `c1csc([C@@H]2C[C@@H]3Cc4ccc5ccccc5c4N2O3)c1`: the growth is 99.2%.

`COC(=O)C1Cc2ccccc2CN1C(=O)c1ccc2c(c1)Cc1ccccc1-2` (stereo unspecified): the growth was 14.5% [50 µM].

Values taken from PubChem BioAssay (NCI).
